Only some compounds are listed: those with a hit (about 1.3% of all), similar ones and a draw of the others.
Gli-Sufu antag – antagonists of Gli-Sufu signaling. hit rate 0.74% among 340,000. Sufu-KO-LIGHT fibroblasts, Gli luciferase reporter luminescence. inhibition, % at 5 µM. AID 588413;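 active = inhibition above about 55%, limit read from the data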;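 also: 0% = DMSO-treated cells and 100% = wells with medium but no cells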
SRC2 inh – inhibits human steroid receptor coactivator 2 | HEK293 GAL4-SRC2 luciferase reporter, luminescence | inhibition, % at 9 µM | hit rate 0.17% among 370,000;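 active = inhibition above the mean inhibition of all tested compounds plus 3 SD, set per campaign, cut at about 52% in these data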;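 also: 0% = DMSO treated cells and 100% = cells given Gossypol at 36 µM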
SRC3 inh – inhibits human SRC3 coactivator | AID 588352 | inhibition, % at 3.6 µM | HEK293 GAL4-SRC3 luciferase reporter, luminescence | hit rate 0.17% among 360,000;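 active = inhibition above a per-campaign cutoff, the mean of all compounds plus 3 SD, cut at about 60% in these data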;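 also: 0% = DMSO-treated cells and 100% = gossypol-treated cells at 36 µM; higher means less SRC3-driven luciferase light from the GAL4 reporter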
COUP-TFII inh – NR2F2 (human) inhibition, primary screen. HEK293T NGFI-A luciferase reporter, luminescence. inhibition, % at 8.6 µM. hit rate 0.7% among 370,000. AID 686940;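 active = inhibition above a per-plate cutoff, mean inhibition of test wells between control levels plus 3 SD, cut at about 38% in these data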;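 also: cells cotransfected with COUP-TFII expression vector driving the NGFI-A reporter; 0% = median of COUP-TF2 test wells and 100% = reporter-only cells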
Target sequence (P24468 whole entry, looked up): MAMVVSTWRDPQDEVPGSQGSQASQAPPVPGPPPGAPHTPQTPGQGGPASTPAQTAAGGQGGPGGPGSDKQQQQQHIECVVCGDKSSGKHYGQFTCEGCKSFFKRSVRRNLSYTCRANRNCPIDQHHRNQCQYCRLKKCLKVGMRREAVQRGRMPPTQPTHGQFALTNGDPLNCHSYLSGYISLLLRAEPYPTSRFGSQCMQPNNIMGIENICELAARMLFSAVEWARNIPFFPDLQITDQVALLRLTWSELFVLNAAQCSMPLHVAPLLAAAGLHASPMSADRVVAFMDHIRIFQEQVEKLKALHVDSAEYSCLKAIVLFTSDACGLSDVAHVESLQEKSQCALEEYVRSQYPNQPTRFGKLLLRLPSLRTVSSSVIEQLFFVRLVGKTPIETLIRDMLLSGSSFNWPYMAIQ
SRC1 inh – inhibitors of human steroid receptor coactivator 1 (SRC1). HEK293 GAL4-SRC1 luciferase reporter, luminescence. inhibition, % at 3.6 µM. hit rate 0.12% among 360,000;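 active = inhibition above the campaign mean plus 3 SD, with each screening campaign given its own cutoff, cut at about 60% in these data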;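 also: 0% = DMSO treated cells and 100% = gossypol at 36 µM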
LRH-1 inv ag – inverse agonists of human LRH-1 (NR5A2). O00482. HEK293T StAR-luciferase reporter, LRH-1 transfected, 24 h. hit rate 0.13% among 360,000. inhibition, % at 3.6 µM;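 active = inhibition above the mean inhibition of all tested compounds plus 3 SD, cut at about 73% in these data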;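 also: 0% = DMSO wells and 100% = reporter-only cells lacking LRH-1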
Gal4-VP16 ctr – VP16 inhibition counter-screen for COUP-TFII; shares compounds with COUP-TFII inh; HEK293 Gal4-VP16 luciferase reporter, luminescence; inhibition, % at 8.5 µM; hit rate 25% among 2,500; AID 687007; in the data active = inhibition above about 13%
COUP-TFII conf – confirmation of human COUP-TFII (NR2F2) inhibitors; HEK293 NGFI-A luciferase reporter, luminescence; hit rate 45% among 2,500; inhibition, % at 8.5 µM; shares compounds with COUP-TFII inh;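 active = mean inhibition over three repeats above a set limit taken from the earlier primary screen, cut at about 38% in these data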;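 also: 100% = cells given the luciferase reporter alone without the COUP-TF2 vector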
* = called active by the depositor; x = not tested or not shown.

SMILES | Gli-Sufu antag | SRC2 inh | SRC3 inh | COUP-TFII inh | SRC1 inh | LRH-1 inv ag | Gal4-VP16 ctr | COUP-TFII conf
Cc1sc2ncnc(N3CCCCC3)c2c1C | 4.6 | 17.6 | 20.9 | -13.5 | -0.1 | 7.2 | x | x
COc1ccc(C(C)=O)cc1CSc1nnc(Nc2ccc(C)cc2)s1 | 3.6 | 17.1 | 18.6 | 42.1* | 11.4 | -18.1 | 10.1 | 21.5
O=C(COC(=O)c1cc(S(=O)(=O)N2CCOCC2)ccc1F)NCc1ccc2c(c1)OCO2 | -1.3 | 43.5 | -3.6 | 47.0* | -11.4 | 5.2 | -8.0 | -8.2
FC(F)(F)Oc1cccc(Cn2ccc3ccc(-c4ccc5ccn(Cc6cccc(OC(F)(F)F)c6)c5c4)cc32)c1 | x | 12.6 | x | 11.3 | x | x | x | x
Cc1cccc(C)c1NC(=O)[C@@H]1CC(=O)O[C@@H]1c1ccccc1 | x | 0.1 | x | -8.7 | x | x | x | x
O=C(O)Cc1coc2cc3c(cc12)CCC3 | 1.4 | -6.3 | -3.2 | -16.9 | -5.8 | -11.1 | x | x
COc1ccc(CC(=O)Nc2cccc(S(=O)(=O)N3CCOCC3)c2)cc1OC | -6.6 | 0.8 | 23.8 | 47.0* | 20.8 | 26.6 | 1.5 | 30.0
COc1ccc(CCNc2nc(C)nc3c2oc2ccccc23)cc1OC | -10.4 | 4.7 | 12.8 | 40.4* | 12.9 | 11.0 | 0.1 | 26.8
CCOc1ccc(-c2cc(C(=O)Nc3ccc(C)c(NS(C)(=O)=O)c3)[nH]n2)c(C)c1 | x | 15.6 | 18.1 | 62.4* | 29.3 | 26.1 | -5.6 | 21.6
CCN(Cc1ccccc1)C(=O)c1[nH]c2ccc(OC)cc2c1C | 9.0 | -6.7 | 10.4 | 5.8 | 17.5 | 6.9 | x | x
O=C(Nc1cc(Cl)ccc1F)C1CCCN(c2nnc(-n3cccc3)s2)C1 (stereo not drawn) | x | -12.0 | x | -9.1 | x | x | x | x
O=C(N[C@@H](Cc1cccnc1)C(=O)N1CCC[C@H]1C(=O)NC1CCCC1)C1CCCC1 | x | -8.7 | x | 2.9 | x | x | x | x
COc1ccc(CC(=O)Nc2cccc(S(=O)(=O)N3CCCC3)c2)cc1OC | 19.9 | 31.9 | 32.1 | 62.5* | 14.9 | 27.6 | 6.2 | 45.5*
O=C(Nc1ccc2[nH]ccc2c1)c1cc(-c2ccc(Cl)cc2)nc2ccccc12 | x | -39.8 | x | -14.5 | x | x | x | x
Cc1cc(=O)oc2cc(OCc3c(F)cccc3Cl)ccc12 | x | -29.7 | x | -5.6 | x | x | x | x
COc1ccc(C(=O)CN2C(=O)c3ccccc3S2(=O)=O)cc1Br | 20.1 | 21.1 | -7.7 | 9.9 | -3.7 | 23.1 | x | x
COc1ccc(-c2cc(N)n(S(=O)(=O)c3ccc(F)cc3)n2)cc1OC | 7.1 | 27.9 | 5.2 | 45.6* | 20.4 | 16.6 | 6.1 | 31.3
CC(C)C[C@H]1COc2cc(NCc3ccc(Cl)c(Cl)c3)ccc2S(=O)(=O)N1 | x | -34.3 | x | -0.1 | x | x | x | x
Cc1ccc(-n2c(C)cc(C(=O)NS(=O)(=O)c3ccc(C)cc3)c2C)cc1 | 27.2 | -0.6 | 18.5 | 8.0 | 5.3 | -16.2 | x | x
CCN1CCN(CC(=O)N2N=C(c3cccs3)CC2c2ccc(OC)c(OC)c2)C(=O)C1=O (stereo not drawn) | -5.3 | 13.8 | 25.4 | -25.1 | 10.5 | 2.8 | x | x
COC(=O)c1cnn(-c2ccc(Cl)cc2)c1/C=N/NC(N)=S | 6.4 | 39.0 | 17.9 | 43.3* | 11.8 | 20.9 | 3.6 | 25.1
CC(C)Cn1c(N)c(C(=O)COC(=O)CC23CC4CC(CC(C4)C2)C3)c(=O)n(C)c1=O | 0.1 | 11.8 | -4.1 | 45.4* | 24.4 | 40.2 | 12.8 | 57.2*
O=C(CSc1nc2nc(-c3cccs3)cc(C(F)(F)F)c2c(=O)[nH]1)C(F)(F)F | 17.9 | 34.1 | 16.6 | 38.1* | 17.2 | -13.1 | -3.2 | 36.5
O=S(=O)(c1ccccc1)N1CCCc2nc(-c3ccc(Br)cc3)ccc21 | x | 21.3 | x | 2.8 | x | x | x | x
CC(C)(C)c1ccc(C(=O)Nc2ccc(NC(=O)C(=O)O)cc2)o1 | -3.3 | 58.7* | -22.1 | 41.7* | -4.6 | 11.0 | 1.9 | 1.6
CCC(C)N(C(=O)CNc1nnnn1-c1ccccc1)C(C)CC (stereo not drawn) | x | -3.8 | x | 17.1 | x | x | x | x
CC1=C(C(=O)OCc2ccc3c(c2)OCO3)C(c2ccc(F)cc2)NC(=O)N1 (stereo not drawn) | -12.3 | 43.9 | 60.8 | 38.2* | 73.8* | 60.4 | 23.4* | 27.7
Cc1ccc(-n2[nH]c(=O)c(-c3ccccn3)c2C)cc1 | 16.2 | 29.1 | 12.7 | 43.9* | -23.9 | -25.8 | -51.4 | 2.2
CC(C)c1ccc(CNc2nc(NCC3CC3)nc3ccsc23)cc1 | x | 17.9 | -8.5 | 30.8 | -1.7 | 12.8 | x | x
COc1ccc(-c2sc3ccc(N4CCOCC4)cc3c2C#CCO)cc1 | -7.0 | 20.7 | 11.9 | 74.0* | 6.9 | 33.8 | -10.6 | 52.9*

Screens deposited in PubChem BioAssay by several laboratories.
